HIV RNase H inh-1: blocks HIV-1 RNase H cleavage of RNA/DNA duplex. AID 565. RT-RNase H RNA/DNA duplex cleavage, fluorescence. actives 1.9% (n = 65,000). inhibition, % at 10 µM; in the data active means inhibition above about 50%
HIV RNase H inh-2: confirmation of HIV-1 reverse transcriptase RNase H inhibitors; actives 39% (n = 1,000); shares compounds with HIV RNase H inh-1; AID 651; inhibition, % at 10 µM; Recombinant RT RNase H, fluorescent RNA/DNA duplex cleavage; in the data active means inhibition above about 48%; inconclusive means no clear call, values can overlap the other calls
Hits are given with their value; . = inactive; ? = inconclusive. The sample as a whole holds a higher share of hits than the screen did.

SMILES	HIV RNase H inh-1	others
COc1ccc(CNC(=O)c2c(O)c3cccc4c3n(c2=O)CCC4)cc1OC	.
CCOc1cc2[nH]c(=O)n(CC3CCC(C(=O)NCCC(C)C)CC3)c(=O)c2cc1OCC (configuration not stated)	68	HIV RNase H inh-2=?
COc1ccc(N=C2C(=O)Nc3c(C)cccc32)cc1	.
Cc1onc(-c2ccccc2Cl)c1C(=O)OCC(=O)N1CCCc2ccccc21	.
COC(=O)c1cnn2c(C(F)(F)F)cc(-c3ccc(F)cc3)nc12	.
COC(=O)c1c(NC(=O)CSc2n[nH]c(N)n2)sc(C)c1C	.
COCCCn1c(-c2ccsc2)nc2c1c(=O)[nH]c(=O)n2Cc1ccccc1	.
CSc1nc2[nH]c3c(c2c2nncn12)CC(C)(C)OC3	.
O=C(COC(=O)CCCNC(=O)c1ccc(Cl)cc1)NC1CC1	.
O=C1CC(N2CCC(O)(c3ccc(Cl)cc3)CC2)C(=O)N1Cc1ccc(N2CCCC2=O)cc1 (configuration not stated)	.
O=C(O)c1cc(-c2ccco2)nc2ccccc12	81	HIV RNase H inh-2=.
CC1Cc2nc(SCC(=O)Nc3ccc(F)cc3F)n(C)c(=O)c2S1 (configuration not stated)	.
O=C(COC(=O)C1CCCCC1C(=O)N1CCc2ccccc21)NCc1ccco1 (configuration not stated)	.
Cc1ccc(Cn2c(N3CCCCCC3)nc3c2c(=O)[nH]c(=O)n3C)cc1	.
CC(=O)N1CCc2cc(S(=O)(=O)NCCC3=CCCCC3)ccc21	.
COc1cccc(CSc2nnc(-c3ccco3)n2C)c1	.
O=S(=O)(c1ccccc1C(F)(F)F)N1CCOCC1	.
CCCc1nc2ccccc2c(=O)n1/N=C/c1c(C)[nH]n(-c2ccc(C)cc2)c1=O	.
CCCc1cc(NCCN2CCOCC2)n2c(nc3ccccc32)c1C#N	.
COc1ccc2oc(=O)c(C(=O)N3CCN(C45CC6CC(CC(C6)C4)C5)CC3)cc2c1	.
CC(NC(=O)CNC(=O)OCc1ccccc1)C(=O)N1CC(O)CC1C(=O)OCc1ccccc1 (configuration not stated)	65.8	HIV RNase H inh-2=.
Cc1ccc(N(CN2CCCC2=O)C(=O)c2ccc(OC(C)C)cc2)cc1	.
CCc1c(C)c2nncn2[nH]c1=O	.
O=C(NCC1CCC(C(=O)O)CC1)c1cccnc1 (configuration not stated)	.
OCCN1CCN(c2ncnc3c2sc2nc(N4CCOCC4)c4c(c23)CCC4)CC1	.
SMILES	HIV RNase H inh-1	others
COc1ccccc1NC(=O)c1sc2nc(-c3ccco3)ccc2c1N	84	HIV RNase H inh-2=.
CCOc1ccc(NC(=O)CSc2nnc(COc3c(C)cccc3C)o2)cc1	.
COc1cccc(Cn2c(=S)[nH]c3ccc(N4CCOCC4)cc3c2=O)c1	.
CCCCOc1ccc(NC(=O)c2cnc(C)cn2)cc1	.
Cc1cc(-c2ccco2)c(C#N)c2nc3ccccc3n12	.
CCOC(=O)CNC(=O)c1cc(C)oc1C	.
O=c1[nH]c(NCc2ccccc2)nc2c1CCCC2	.
CCc1nnc2sc(-c3ccc(NC(=O)c4ccco4)cc3)nn12	.
Cc1nnc(NC(=O)C2CCCO2)s1 (configuration not stated)	.
Cc1ccc2nc(NC(=O)CSc3nc4c(c(=O)n3C)SC(C)C4)sc2c1 (configuration not stated)	79	HIV RNase H inh-2=.
Cc1ccc(/C=C/C2=Cc3c(sc(NC(=O)CSc4n[nH]c(N)n4)c3C#N)C(C)(C)C2)o1	96	HIV RNase H inh-2=67
O=C(NCCN1CCCC1)c1ccc2c(=O)n(CCc3ccccc3)c(=O)[nH]c2c1	.
CCCOc1ccc(/C(O)=C2\C(=O)C(=O)N(CCCN(C)C)C23C(=O)N(C)c2ccccc23)cc1 (configuration not stated)	.
O=C(NCCNCCO)c1c(O)c2cccc3c2n(c1=O)CCC3	.
CCCn1c(=O)n(C)c(=O)c2c3oc(=O)c(NC(=O)c4ccc(F)cc4)cc3[nH]c21	.
Cc1ccc(-n2nc3c([n+]2[O-])CCc2c-3no[n+]2[O-])cc1	.
COC(=O)c1oc2ccc(Br)cc2c1NC(=O)c1ccccc1	59	HIV RNase H inh-2=76
OCCN1CCN(c2nc(-c3ccccc3)nc3c2oc2ccccc23)CC1	.
Oc1ccc(-c2nc(-c3ccc(O)c(O)c3)cs2)cc1	100	HIV RNase H inh-2=83
Cc1ccc(-n2c(N)c(C(=O)N3CCCCC3)sc2=S)cc1	95	HIV RNase H inh-2=75
Cc1cc(NC(=O)COc2cccc(C)c2C)no1	.
CCOC(=O)c1c(N)sc(C(=O)N2CCCC2)c1C	.
COc1ccc(OC)c(NC(=O)CSCC(=O)O)c1	.
CN(C(=O)c1cccnc1)c1nnc(-c2ccccn2)s1	.
Cc1ccc(-c2nnn(CC(=O)N(Cc3ccccc3)C(C(=O)NC3CCCC3)c3ccncc3)n2)o1 (configuration not stated)	.
SMILES	HIV RNase H inh-1	others
O=C(COC(=O)c1cc(S(=O)(=O)N2CCCCC2)ccc1N1CCOCC1)NC1CCCCC1	.
O=C(NCC1CCCO1)C1CCN(S(=O)(=O)c2cccc3nonc23)CC1 (configuration not stated)	.
N#Cc1c(N2CCN(C(=O)c3ccco3)CC2)nc(-c2ccccc2)c2c1CCCC2	.
CC(C)CCN1C(=O)c2ccc(C(=O)OCn3nnc4ccccc4c3=O)cc2C1=O	.
CCOC(=O)c1c(C)[nH]c(C(=O)COC(=O)c2ccc(N3CCCC3=O)cc2)c1C	.
Cc1ccnc(N2C(=O)OC(C)(C)C2(C)O)c1 (configuration not stated)	.
CC(C)C(c1nnnn1C(C)(C)C)N1CCN(c2cccc(Cl)c2)CC1 (configuration not stated)	.
COc1ccc(Br)cc1C1NC(=O)c2c(sc3c2CCN(C)C3)N1 (configuration not stated)	.
COc1ccc(CC(=O)Nc2cccc(C(=O)O)c2C)cc1	.
COc1ccc(Cn2nnnc2C(c2cccnc2)N2CCN(c3ccc(O)cc3)CC2)cc1 (configuration not stated)	80.0	HIV RNase H inh-2=85.0
COC(=O)c1ccc(NC(=O)CSc2nnc(COc3ccc4c(c3)CCCC4)o2)cc1	74.9	HIV RNase H inh-2=.
Cc1ccc(OCc2nnc(NC(=O)Cc3cccs3)s2)cc1	62.2	HIV RNase H inh-2=?
COc1ccc(OC)c(S(=O)(=O)N2CCN(c3c(C)cccc3C)CC2)c1	.
CC(C)(C)C1=Nn2c(nnc2-c2n[nH]c3c2CCC3)SC1	52.8	HIV RNase H inh-2=.
CC1(C)Cc2c(C#N)c(N3CCN(C(=O)c4ccco4)CC3)nc(Cc3ccccc3)c2CO1	.
Cc1nnc2sc(-c3ccc(NC(=O)c4cccnc4)cc3)nn12	.
Cc1cc(NC(=O)CSc2nc(-c3ccco3)cc(C(F)(F)F)n2)no1	.
Cc1ccc(-n2c(N)c(C(=O)N3CCN(C)CC3)sc2=S)cc1	93	HIV RNase H inh-2=63
COc1ccc(C2C3=C(CCCC3=O)Nc3nc4ccccc4n32)c(OC)c1OC (configuration not stated)	.
N#CC1=C(c2ccccc2)N=P(N2CCOCC2)(N2CCOCC2)N=C1N1CCOCC1	.
Fc1ccc(C2=Nn3c(nnc3-c3n[nH]c4c3CCC4)SC2)cc1	.
CCCCCC(=O)N1CC2(CC)CN(C(=O)CCCCC)CC(CC)(C1)C2=O	.
Cc1cccc(Nc2ncc3c(n2)CC(C)CC3=O)c1 (configuration not stated)	.
CCOC(=O)CN1CC23C=CC(O2)C(C(=O)Nc2ccc(C(C)=O)cc2)C3C1=O (configuration not stated)	.
CC(=O)Nc1ccc(NS(=O)(=O)c2cn(C)c(=O)n(C)c2=O)cc1	.

Assay outcomes deposited in PubChem by University of Pittsburgh Molecular Library Screening Center.
